Outcome and AC50 data for 3 compounds are collected here from PubChem BioAssay (EPA / NIEHS).

For orientation: AC50 means the concentration at which the activity in the assay is half-maximal.

Records with an inconclusive call do not appear. Activity calls are given as the source filed them. How the source made its calls: active means hit-call score of the fitted dose curve at least 0.9, where 1 is the maximum; inconclusive means response in the unintended direction; inactive means score below 0.9.

In assay [1] the target is rabbit Imidazoline 2 Central (I2C), CKB (gene 100009085) (UniProt P00567). As to the kind of experiment: NVS_ENZ_rabI2C: NovaScreen (NVS) Enzymatic Assay for rabbit Imidazoline 2 Central (I2C) (AID 2283228). The essentials: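 Rabbit brain membranes, cell-free; readout by filter-based scintillation counting 1.5 hours after dosing, loss of signal vs DMSO. Initial duplicate test at 25 uM, then concentration-response with 50 uM top concentration.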
Chain of rabbit Imidazoline 2 Central (I2C), CKB (gene 100009085) (P00567 whole entry, looked up): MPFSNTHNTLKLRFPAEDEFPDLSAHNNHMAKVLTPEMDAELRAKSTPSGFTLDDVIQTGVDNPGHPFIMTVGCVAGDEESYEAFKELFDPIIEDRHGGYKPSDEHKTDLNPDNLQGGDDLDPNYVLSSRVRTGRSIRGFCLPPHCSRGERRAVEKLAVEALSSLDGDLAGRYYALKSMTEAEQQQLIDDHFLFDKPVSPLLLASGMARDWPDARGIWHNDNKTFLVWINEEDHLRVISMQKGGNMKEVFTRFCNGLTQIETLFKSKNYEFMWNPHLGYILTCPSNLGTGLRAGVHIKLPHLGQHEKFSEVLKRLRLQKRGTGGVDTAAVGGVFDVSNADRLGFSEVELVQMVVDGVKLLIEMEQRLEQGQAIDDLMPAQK

For assay [2], the system named is rat Monoamine Oxidase, MAO-A, Peripheral (MAOAP), gene 29253. As to the kind of experiment: NVS_ENZ_rMAOAP: NovaScreen (NVS) Enzymatic Assay for rat Monoamine Oxidase, MAO-A, Peripheral (MAOAP) (AID 2283237). Here is the method:
(§1) NVS_ENZ_rMAOAP is a biochemical, single-readout assay that uses extracted gene-proteins from Rat liver mitochondrial membranes in a tissue-based cell-free assay. Measurements were taken 1.17 hours after chemical dosing in a 96-well plate.NVS_ENZ_rMAOAP is one of one assay component(s) measured or calculated from the NVS_ENZ_rMAOAP assay. It is designed to make measurements of enzyme activity, a form of enzyme reporter, as detected with scintillation counting signals by Lysate-based radiodetection technology.Data from the assay component NVS_ENZ_rMAOAP was analyzed into 1 assay endpoint. This assay endpoint, NVS_ENZ_rMAOAP, was analyzed in the positive analysis fitting direction relative to DMSO as the negative control and baseline of activity. Using a type of enzyme reporter, loss-of-signal activity can be used to understand changes in the enzymatic activity as they relate to the gene Maoa. Furthermore, this assay endpoint can be referred to as a primary readout, because this assay has produced multiple assay endpoints where this one serves a enzymatic activity function. To generalize the intended target to other relatable targets, this assay endpoint is annotated to the oxidoreductase intended target family, where the subfamily is monoamine oxidase. […]

Assay [3] has as its target rat Monoamine Oxidase, MAO-B, Central (MAOBC), Maob (gene 25750) (UniProt P19643). The assay can be described thus: NVS_ENZ_rMAOBC: NovaScreen (NVS) Enzymatic Assay for rat Monoamine Oxidase, MAO-B, Central (MAOBC) (AID 2283238). The procedure:
as §1, with “NVS_ENZ_rMAOBC” for “NVS_ENZ_rMAOAP”, “brain” for “liver mitochondrial membranes”, “plate.NVS_ENZ_rMAOBC” for “plate.NVS_ENZ_rMAOAP”, “NVS_ENZ_rMAOBC,” for “NVS_ENZ_rMAOAP,”, “Maob.” for “Maoa.”

The target of assay [4] is rat Monoamine Oxidase, MAO-B, Peripheral (MAOBP), Maob (gene 25750) (UniProt P19643). As to the kind of experiment: NVS_ENZ_rMAOBP: NovaScreen (NVS) Enzymatic Assay for rat Monoamine Oxidase, MAO-B, Peripheral (MAOBP) (AID 2283242). Here is the method: as §1, with “NVS_ENZ_rMAOBP” for “NVS_ENZ_rMAOAP”, “brain” for “liver mitochondrial membranes”, “plate.NVS_ENZ_rMAOBP” for “plate.NVS_ENZ_rMAOAP”, “NVS_ENZ_rMAOBP,” for “NVS_ENZ_rMAOAP,”, “Maob.” for “Maoa.”
Chain of rat Monoamine Oxidase, MAO-B, Peripheral (MAOBP), Maob (gene 25750) (P19643 whole entry, looked up): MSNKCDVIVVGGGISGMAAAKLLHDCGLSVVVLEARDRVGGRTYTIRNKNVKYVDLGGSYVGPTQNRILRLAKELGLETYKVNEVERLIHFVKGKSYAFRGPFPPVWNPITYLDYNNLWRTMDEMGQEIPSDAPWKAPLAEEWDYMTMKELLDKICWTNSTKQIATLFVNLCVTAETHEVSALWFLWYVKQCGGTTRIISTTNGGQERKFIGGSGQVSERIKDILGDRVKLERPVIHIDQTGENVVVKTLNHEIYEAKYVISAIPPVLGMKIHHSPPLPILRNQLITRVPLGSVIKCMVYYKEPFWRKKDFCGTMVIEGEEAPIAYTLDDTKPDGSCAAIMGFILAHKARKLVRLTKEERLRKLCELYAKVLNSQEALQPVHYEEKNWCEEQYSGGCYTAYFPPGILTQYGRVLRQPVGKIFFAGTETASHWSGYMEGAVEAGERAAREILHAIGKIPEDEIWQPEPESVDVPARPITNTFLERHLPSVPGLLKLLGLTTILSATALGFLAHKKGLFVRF

Assay [5] deals with bovine Angiotensin II Receptor Type 2 (AT2), gene 407157. The assay can be described thus: NVS_GPCR_bAT2: NovaScreen (NVS) G Protein-Coupled Receptor Assay for bovine Angiotensin II Receptor Type 2 (AT2) (AID 2283240). The essentials: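 Radioligand displacement on bovine cerebellar membranes, 1 hour incubation, filter-based scintillation counting; loss of signal vs DMSO. Duplicate single-point screen at 25 uM, then concentration-response to 50 uM maximum.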

Chain of rat Monoamine Oxidase, MAO-B, Central (MAOBC), Maob (gene 25750) (P19643 whole entry, looked up): as above

For the compound `COc1ccccc1N`, in assay [1], the result was inactive.
Take `Oc1cc(Cl)c(Cl)cc1Cl`: the AC50 is 19.6 µM (active) in assay [2], 8.69 µM (active) in assay [3] and 17.7 µM (active) in assay [4].
With `N#Cc1cccnc1`, the compound was classed as inactive in assay [5].
